This note sets out measurements from ChEMBL document CHEMBL2218924, “A broad activity screen in support of a chemogenomic map for kinase signalling research and drug discovery” (Biochem J, 2013).

Assay [1] deals with Tyrosine-protein kinase SYK (Homo sapiens) (UniProt P43405). The note with it: at 10 µM.
Assay [2] concerns the target T1, Mitogen-activated protein kinase kinase kinase 7 (Homo sapiens) (UniProt O43318).
T1 sequence (whole entry): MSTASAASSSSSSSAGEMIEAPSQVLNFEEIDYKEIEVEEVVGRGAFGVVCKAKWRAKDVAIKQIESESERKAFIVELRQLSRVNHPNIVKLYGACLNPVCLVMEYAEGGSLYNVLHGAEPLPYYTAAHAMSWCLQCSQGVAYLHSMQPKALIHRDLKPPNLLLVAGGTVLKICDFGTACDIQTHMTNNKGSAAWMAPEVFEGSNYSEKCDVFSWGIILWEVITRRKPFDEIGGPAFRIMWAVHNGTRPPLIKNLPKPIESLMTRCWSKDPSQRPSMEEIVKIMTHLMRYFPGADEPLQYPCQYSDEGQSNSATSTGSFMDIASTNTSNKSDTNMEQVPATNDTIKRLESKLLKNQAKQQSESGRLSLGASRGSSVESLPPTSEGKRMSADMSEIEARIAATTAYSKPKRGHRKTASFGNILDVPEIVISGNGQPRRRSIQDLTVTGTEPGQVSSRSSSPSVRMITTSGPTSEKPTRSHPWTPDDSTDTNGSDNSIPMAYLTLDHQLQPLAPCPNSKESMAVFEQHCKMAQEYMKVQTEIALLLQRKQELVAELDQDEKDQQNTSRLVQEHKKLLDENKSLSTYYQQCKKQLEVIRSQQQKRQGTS
The note with it: at 1 µM.

For assay [3], the target named is T1, Mitogen-activated protein kinase kinase kinase 7 (Homo sapiens). The note with it: at 10 µM.
For assay [4], the target named is T2, Serine/threonine-protein kinase TAO1 (Homo sapiens) (UniProt Q7L7X3).
T2 sequence (whole entry): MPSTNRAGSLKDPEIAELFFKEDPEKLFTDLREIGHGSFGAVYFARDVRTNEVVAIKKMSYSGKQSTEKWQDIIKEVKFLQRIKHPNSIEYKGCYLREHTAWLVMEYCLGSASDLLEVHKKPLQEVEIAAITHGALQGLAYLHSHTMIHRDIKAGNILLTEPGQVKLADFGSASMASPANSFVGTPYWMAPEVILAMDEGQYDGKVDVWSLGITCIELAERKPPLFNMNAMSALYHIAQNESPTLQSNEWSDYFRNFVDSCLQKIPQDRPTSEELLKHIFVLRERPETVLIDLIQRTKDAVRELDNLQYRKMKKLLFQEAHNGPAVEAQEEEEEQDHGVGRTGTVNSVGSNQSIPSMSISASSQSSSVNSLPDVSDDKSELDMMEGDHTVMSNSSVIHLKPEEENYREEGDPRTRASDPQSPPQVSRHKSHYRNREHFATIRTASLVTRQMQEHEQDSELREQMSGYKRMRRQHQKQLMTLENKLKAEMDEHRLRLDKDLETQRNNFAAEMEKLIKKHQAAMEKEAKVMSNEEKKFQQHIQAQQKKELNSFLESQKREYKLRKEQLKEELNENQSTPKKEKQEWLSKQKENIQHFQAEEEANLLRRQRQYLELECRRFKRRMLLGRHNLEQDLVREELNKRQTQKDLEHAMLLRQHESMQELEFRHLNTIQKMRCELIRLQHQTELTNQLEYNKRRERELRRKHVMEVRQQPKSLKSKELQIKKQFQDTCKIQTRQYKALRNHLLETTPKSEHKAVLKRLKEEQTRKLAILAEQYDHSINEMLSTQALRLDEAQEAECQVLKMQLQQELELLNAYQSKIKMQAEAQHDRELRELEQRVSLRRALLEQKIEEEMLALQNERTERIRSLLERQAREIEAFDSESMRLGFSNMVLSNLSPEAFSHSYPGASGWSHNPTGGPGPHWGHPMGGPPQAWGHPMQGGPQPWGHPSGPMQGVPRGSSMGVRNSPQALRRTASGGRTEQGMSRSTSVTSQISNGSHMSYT
The note with it: at 1 µM.

The target in assay [5] is T2, Serine/threonine-protein kinase TAO1 (Homo sapiens). Particulars: at 10 µM.
For assay [6], the target named is T3, Serine/threonine-protein kinase TAO2 (Homo sapiens) (UniProt Q9UL54).
T3 sequence (whole entry): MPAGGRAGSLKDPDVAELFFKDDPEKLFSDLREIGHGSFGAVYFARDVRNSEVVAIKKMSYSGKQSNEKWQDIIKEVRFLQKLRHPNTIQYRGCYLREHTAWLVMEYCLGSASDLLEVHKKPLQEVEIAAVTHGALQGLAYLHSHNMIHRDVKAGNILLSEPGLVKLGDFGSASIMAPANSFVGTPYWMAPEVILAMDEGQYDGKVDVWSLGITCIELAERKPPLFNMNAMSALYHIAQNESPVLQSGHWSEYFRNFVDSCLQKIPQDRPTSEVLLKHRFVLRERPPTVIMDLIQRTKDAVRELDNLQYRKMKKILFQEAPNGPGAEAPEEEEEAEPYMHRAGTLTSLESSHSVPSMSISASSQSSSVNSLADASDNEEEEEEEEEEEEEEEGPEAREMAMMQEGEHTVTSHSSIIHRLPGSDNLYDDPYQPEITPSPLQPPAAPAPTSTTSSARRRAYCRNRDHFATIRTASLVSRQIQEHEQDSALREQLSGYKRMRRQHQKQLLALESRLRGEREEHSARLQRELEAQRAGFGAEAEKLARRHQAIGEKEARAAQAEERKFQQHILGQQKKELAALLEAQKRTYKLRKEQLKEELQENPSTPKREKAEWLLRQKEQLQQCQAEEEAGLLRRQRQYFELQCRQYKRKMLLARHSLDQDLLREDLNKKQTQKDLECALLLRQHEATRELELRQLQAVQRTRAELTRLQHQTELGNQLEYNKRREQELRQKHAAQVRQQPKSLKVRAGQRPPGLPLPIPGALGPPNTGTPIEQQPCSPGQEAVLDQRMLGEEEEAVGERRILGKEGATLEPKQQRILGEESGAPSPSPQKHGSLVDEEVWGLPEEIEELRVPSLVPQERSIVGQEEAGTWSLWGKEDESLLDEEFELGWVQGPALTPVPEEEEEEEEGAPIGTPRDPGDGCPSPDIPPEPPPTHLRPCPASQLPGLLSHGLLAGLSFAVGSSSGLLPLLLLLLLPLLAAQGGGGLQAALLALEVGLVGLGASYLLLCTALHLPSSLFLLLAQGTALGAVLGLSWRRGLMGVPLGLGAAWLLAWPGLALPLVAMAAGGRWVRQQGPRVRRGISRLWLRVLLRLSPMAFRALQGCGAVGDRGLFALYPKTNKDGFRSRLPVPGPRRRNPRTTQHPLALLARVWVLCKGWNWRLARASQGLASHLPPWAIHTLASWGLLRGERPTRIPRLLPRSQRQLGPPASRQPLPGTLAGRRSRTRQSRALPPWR
The note with it: at 1 µM.

Assay [7] deals with T3, Serine/threonine-protein kinase TAO2 (Homo sapiens). The note with it: at 10 µM.
Assay [8] has as its target T4, Serine/threonine-protein kinase TAO3 (Homo sapiens) (UniProt Q9H2K8).
T4 sequence (whole entry): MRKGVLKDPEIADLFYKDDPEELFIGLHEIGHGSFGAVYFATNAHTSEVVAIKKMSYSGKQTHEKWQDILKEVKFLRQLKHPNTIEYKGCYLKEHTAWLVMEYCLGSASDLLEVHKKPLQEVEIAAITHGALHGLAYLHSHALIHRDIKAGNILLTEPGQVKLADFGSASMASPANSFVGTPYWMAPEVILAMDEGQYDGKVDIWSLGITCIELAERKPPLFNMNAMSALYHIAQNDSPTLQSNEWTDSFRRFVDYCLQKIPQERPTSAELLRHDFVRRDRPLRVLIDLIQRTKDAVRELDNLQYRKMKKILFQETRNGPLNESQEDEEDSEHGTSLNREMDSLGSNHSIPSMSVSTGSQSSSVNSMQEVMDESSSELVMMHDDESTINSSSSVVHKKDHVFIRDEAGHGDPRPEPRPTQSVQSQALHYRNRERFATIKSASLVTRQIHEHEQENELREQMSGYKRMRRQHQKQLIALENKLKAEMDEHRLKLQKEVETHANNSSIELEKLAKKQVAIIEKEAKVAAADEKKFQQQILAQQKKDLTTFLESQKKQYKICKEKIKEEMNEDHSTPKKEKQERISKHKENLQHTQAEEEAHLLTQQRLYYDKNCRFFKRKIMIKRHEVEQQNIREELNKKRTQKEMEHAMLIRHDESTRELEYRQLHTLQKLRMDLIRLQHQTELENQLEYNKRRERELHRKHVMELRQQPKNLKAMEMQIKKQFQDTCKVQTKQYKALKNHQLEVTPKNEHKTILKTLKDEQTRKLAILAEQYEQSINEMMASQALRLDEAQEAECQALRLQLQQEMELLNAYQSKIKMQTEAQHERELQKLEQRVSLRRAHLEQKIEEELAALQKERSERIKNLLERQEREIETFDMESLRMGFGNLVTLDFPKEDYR
The note with it: at 1 µM.

In assay [9] the target is T4, Serine/threonine-protein kinase TAO3 (Homo sapiens). Particulars: at 10 µM.
Assay [10] deals with T5, Serine/threonine-protein kinase TBK1 (Homo sapiens) (UniProt Q9UHD2).
T5 sequence (whole entry): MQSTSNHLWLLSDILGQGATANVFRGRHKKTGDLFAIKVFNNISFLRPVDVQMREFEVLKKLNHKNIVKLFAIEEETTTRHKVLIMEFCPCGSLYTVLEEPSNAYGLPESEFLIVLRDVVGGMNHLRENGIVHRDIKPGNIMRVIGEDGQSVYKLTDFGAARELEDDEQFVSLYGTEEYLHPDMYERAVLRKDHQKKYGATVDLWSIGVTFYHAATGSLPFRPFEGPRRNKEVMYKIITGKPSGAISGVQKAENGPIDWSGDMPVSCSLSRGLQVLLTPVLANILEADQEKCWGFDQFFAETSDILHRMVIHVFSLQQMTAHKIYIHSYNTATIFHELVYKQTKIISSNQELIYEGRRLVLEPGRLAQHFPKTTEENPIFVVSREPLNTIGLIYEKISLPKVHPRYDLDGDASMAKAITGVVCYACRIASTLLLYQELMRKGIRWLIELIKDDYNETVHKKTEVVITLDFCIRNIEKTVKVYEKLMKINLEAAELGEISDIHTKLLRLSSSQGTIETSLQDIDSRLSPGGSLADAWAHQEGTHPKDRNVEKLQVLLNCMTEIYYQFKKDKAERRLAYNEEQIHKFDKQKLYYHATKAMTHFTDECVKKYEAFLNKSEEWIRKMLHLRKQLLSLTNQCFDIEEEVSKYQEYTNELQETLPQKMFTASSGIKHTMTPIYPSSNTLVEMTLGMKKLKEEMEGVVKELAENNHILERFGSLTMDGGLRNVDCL
Particulars: at 1 µM.

The target of assay [11] is T5, Serine/threonine-protein kinase TBK1 (Homo sapiens). Particulars: at 10 µM.
For assay [12], the target named is T6, TGF-beta receptor type-1 (Homo sapiens) (UniProt P36897).
T6 sequence (whole entry): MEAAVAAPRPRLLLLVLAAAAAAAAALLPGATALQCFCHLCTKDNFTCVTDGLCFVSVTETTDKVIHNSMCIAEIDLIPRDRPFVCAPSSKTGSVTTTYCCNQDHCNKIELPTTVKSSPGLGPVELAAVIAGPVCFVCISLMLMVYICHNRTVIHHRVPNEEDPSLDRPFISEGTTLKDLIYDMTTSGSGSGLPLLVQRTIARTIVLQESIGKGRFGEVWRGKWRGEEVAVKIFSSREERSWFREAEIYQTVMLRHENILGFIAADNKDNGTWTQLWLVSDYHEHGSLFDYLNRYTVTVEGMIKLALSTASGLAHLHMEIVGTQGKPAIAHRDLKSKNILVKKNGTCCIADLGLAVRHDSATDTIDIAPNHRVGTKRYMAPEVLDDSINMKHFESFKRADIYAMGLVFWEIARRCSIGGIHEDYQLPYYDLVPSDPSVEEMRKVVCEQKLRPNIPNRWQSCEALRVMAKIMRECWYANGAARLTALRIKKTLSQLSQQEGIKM
The note with it: at 1 µM.

The target in assay [13] is T6, TGF-beta receptor type-1 (Homo sapiens). Particulars: at 10 µM.
The target of assay [14] is Insulin-like growth factor 1 receptor (Homo sapiens) (UniProt P08069). Particulars: at 1 µM.
Chain of Insulin-like growth factor 1 receptor (Homo sapiens) (P08069 31-736 limits assumed): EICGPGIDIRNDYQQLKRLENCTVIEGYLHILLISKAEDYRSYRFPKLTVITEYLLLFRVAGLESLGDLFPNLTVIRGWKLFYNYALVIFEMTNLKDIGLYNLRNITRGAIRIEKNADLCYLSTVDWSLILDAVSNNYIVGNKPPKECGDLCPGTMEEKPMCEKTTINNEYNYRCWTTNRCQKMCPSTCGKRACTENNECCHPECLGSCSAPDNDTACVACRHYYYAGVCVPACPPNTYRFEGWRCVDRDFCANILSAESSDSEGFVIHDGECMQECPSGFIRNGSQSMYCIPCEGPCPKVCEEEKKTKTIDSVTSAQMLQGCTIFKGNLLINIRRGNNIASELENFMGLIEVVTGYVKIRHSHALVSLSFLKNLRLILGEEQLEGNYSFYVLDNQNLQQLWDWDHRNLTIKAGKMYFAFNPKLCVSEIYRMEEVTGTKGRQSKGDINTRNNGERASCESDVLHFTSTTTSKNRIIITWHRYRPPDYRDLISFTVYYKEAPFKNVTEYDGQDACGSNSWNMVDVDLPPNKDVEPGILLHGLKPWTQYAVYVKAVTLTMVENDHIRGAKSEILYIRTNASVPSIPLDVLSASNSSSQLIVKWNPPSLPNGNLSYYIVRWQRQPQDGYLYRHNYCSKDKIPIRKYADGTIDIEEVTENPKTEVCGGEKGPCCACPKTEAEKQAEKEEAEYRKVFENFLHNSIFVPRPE
Chain of Insulin-like growth factor 1 receptor (Homo sapiens) (P08069 741-1367 limits assumed): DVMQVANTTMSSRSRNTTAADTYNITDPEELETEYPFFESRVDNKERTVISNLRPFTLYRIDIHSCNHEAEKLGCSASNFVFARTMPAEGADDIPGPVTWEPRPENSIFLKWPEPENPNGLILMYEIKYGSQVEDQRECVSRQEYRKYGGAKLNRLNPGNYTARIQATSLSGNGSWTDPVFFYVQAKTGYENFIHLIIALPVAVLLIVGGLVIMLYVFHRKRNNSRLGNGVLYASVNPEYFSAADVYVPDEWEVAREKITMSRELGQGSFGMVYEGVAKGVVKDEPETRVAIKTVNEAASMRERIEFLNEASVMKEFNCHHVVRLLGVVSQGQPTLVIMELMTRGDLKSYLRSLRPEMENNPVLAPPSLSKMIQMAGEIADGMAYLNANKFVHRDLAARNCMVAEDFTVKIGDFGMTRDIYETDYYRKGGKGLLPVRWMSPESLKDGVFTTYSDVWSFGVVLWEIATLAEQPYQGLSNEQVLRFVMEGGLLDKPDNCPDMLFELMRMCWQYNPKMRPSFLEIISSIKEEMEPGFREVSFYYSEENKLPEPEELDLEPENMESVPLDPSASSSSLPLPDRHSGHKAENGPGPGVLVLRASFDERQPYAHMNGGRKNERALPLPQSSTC
Assay [15] shares this target. Particulars: at 10 µM.
Assay [16] deals with T7, Inhibitor of nuclear factor kappa-B kinase subunit alpha (Homo sapiens) (UniProt O15111).
T7 sequence (whole entry): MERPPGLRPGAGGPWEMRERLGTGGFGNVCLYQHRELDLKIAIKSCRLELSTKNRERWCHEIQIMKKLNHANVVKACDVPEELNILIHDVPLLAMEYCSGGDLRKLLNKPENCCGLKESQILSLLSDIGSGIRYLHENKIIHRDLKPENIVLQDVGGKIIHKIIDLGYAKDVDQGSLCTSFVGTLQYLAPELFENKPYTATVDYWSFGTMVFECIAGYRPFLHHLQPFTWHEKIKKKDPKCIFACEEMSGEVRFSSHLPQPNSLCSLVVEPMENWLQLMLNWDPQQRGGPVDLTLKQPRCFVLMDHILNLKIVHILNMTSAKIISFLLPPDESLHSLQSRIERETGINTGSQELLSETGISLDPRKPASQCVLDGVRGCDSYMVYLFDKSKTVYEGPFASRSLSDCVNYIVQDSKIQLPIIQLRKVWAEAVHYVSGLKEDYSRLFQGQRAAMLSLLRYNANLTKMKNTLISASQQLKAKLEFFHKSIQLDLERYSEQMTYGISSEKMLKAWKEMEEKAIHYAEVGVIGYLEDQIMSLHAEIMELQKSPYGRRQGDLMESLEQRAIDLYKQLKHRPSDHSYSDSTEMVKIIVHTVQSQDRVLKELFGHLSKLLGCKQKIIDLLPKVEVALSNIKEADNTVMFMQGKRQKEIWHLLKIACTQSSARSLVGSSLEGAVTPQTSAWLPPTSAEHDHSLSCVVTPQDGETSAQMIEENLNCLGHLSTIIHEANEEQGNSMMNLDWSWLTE
The note with it: at 1 µM.

Assay [17] has as its target T7, Inhibitor of nuclear factor kappa-B kinase subunit alpha (Homo sapiens). Particulars: at 10 µM.

Consider `CCCCc1c(-c2ccc(O)cc2)[nH]c2nccnc12`, for which the residual activity in assay [1] turned out to be 66%; in assay [2], 90%; in assay [3] it was 89%; in [4], 36%; in assay [5] it was 7%; in assay [6], 35%. In addition, the residual activity in assay [7] amounted to 30%; in [8], 62%; in assay [9], 68%; in assay [10] it was 70%; in assay [11], 35%; in assay [12], 91%. Further, the residual activity amounted to 46% in assay [13]; 65% in [14]; 66% in assay [15]; 90% in assay [16]; 81% in assay [17].
